Measured values reported in PubChem BioAssay (NCATS).
Inconclusive results are not listed. Calls of active or inactive are those of the source. Unless noted, calls come from the whole dose curve; as a rule, active = well fitted curve in either direction with a large enough effect (not every such curve was filed as active); inconclusive = small, poorly fitted or top-dose-only effect, or another doubt; inactive = flat fitted curve, though single readings scatter.

Tests used:
[1] = AP1 Signaling Pathway (AID 357); conditions: ME-180 AP-1-bla reporter, EGF-induced, beta-lactamase ratio, 5 h; at 17.2 µM (top of the series) unless noted; note: % is set by controls: 0 for no effect and ±100 for the full control effect
Outline: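 ME-180 cells with beta-lactamase reporter under AP-1 response element, stimulated with EC50 EGF; compounds tested in titration series, 5 h at 37 °C. CCF4 substrate added 2.5 h at room temperature; 460/530 nm emission ratio gave %activity and AC50.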

[2] = NFAT Signaling Pathway (AID 444); conditions: Jurkat NFAT-bla M1, carbachol, beta-lactamase ratio, 5 h; at 17.2 µM (top of the series) unless noted;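 note: carbachol stimulus at about its EC50 of 1 µM final; % is set by controls: 0 for no effect and ±100 for the full control effect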
Outline: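 Read-out: CCF4 FRET ratio (460 nm/530 nm) after 1 h RT dye loading, used for %activity and AC50 from titration series. Cells: Jurkat NFAT-β-lactamase/M1 line, treated with compound plus 1 uM carbachol for 5 h, 37 °C.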

[3] = Stat Signaling Pathway (AID 446); conditions: ME-180 SIE beta-lactamase reporter, IL-6 stimulated, 5 h; at 17.2 µM (top of the series) unless noted;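 note: ME-180 cervical cancer cells given 40 pM IL-6 alongside compound; SIE-controlled beta-lactamase reporter measured as 460/530 nm FRET emission ratio; % is set by controls: 0 for no effect and ±100 for the full control effect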
Outline: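 ME-180 SIE-bla cells; overnight plating; cpd + IL-6 40 pM, 5 h, 37 C; LiveBLAzer 2.5 h RT; 460/530 nm emission ratio. Normalized to 300 pM IL-6 and 125 nM JAK inhibitor controls.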

[4] = target: Glucocorticoid receptor (Homo sapiens) (UniProt P04150); assay: GR-GFP Redistribution (AID 450;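 active = compounds whose dose series gives a full or clear partial fitted curve of increased nuclear translocation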; note: potency is the fitted concentration of half-maximal effect)
Chain of Glucocorticoid receptor (Homo sapiens) (P04150 whole entry, looked up): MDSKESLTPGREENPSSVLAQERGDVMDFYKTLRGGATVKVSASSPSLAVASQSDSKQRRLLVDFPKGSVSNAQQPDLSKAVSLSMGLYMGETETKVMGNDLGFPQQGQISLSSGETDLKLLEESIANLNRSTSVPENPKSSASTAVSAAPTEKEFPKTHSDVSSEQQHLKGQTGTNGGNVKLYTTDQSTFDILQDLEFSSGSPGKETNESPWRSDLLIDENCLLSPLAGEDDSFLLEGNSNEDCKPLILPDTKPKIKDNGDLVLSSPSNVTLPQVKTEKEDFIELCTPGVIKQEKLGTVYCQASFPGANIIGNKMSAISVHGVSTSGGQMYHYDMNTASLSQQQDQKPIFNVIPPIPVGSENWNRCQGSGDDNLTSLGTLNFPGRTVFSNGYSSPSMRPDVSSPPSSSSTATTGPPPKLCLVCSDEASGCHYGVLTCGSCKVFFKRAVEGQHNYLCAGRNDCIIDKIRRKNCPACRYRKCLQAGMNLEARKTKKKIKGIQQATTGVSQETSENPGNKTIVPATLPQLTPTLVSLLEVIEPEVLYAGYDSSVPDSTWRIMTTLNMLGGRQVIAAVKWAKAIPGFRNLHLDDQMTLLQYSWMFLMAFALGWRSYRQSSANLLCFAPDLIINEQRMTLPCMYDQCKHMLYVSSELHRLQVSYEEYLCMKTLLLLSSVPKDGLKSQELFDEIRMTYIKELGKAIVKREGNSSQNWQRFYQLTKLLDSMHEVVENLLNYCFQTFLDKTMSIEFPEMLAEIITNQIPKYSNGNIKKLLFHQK

Cc1cc2ccccc2cc(C)c1=O
inactive: activity change, negative = inhibition [1] 9.45% | activity change, negative = inhibition [2] -28.3% | activity, negative = inhibition [3] -25.4% | Potency [4] > 20.6 µM

Cc1ccc(-c2nn(CCC(=O)NCC3CCCO3)c(=O)c3ccccc23)cc1 (stereo unspecified)
inactive: activity change, negative = inhibition [1] -6.92% | activity change, negative = inhibition [2] -7.06% | activity, negative = inhibition [3] 4.3% | Potency [4] > 20.6 µM

COCCN(C(=O)Nc1ccccc1)c1ccccc1C
inactive: activity change, negative = inhibition [1] -9.46% | activity change, negative = inhibition [2] -0.712% | activity, negative = inhibition [3] 6.32% | Potency [4] > 20.6 µM

CC(=O)Nc1ccc(S(=O)(=O)Nc2nc3n(n2)C(c2ccccc2)CC(=O)N3)cc1 (stereo unspecified)
inactive: activity change, negative = inhibition [1] 4.99% | activity change, negative = inhibition [2] 2.5% | activity, negative = inhibition [3] 1.09% | Potency [4] > 20.6 µM

CCNC(=O)N(C)c1nncnc1C(=O)NC
inactive: activity change, negative = inhibition [1] 5.47% | activity change, negative = inhibition [2] 2.38% | activity, negative = inhibition [3] -6.45% | Potency [4] > 20.6 µM

Cc1cc(C)nc(N(C#N)S(=O)(=O)c2ccccc2Cl)n1
inactive: activity change, negative = inhibition [1] 0.835% | activity change, negative = inhibition [2] -12.4% | activity, negative = inhibition [3] -19.9% | Potency [4] > 20.6 µM

COc1cc(C2Nc3cccc4cccc(c34)N2)cc(OC)c1OC(C)=O
inactive: activity change, negative = inhibition [1] 19.9% | activity change, negative = inhibition [2] 3.51% | activity, negative = inhibition [3] 9.71% | Potency [4] > 20.6 µM

CCOc1ccc(/C(O)=C2/C(=O)C(=O)N(CCN(C)C)C2c2ccccc2)cc1Cl (stereo unspecified)
inactive: activity change, negative = inhibition [1] 8.45% | activity change, negative = inhibition [2] 1.62% | activity, negative = inhibition [3] 7.84% | Potency [4] > 20.6 µM

CC1=CC=CN2CC(O)CN=C12 (stereo unspecified)
inactive: activity change, negative = inhibition [1] 3.58% | activity change, negative = inhibition [2] -0.121% | activity, negative = inhibition [3] 3.52% | Potency [4] > 20.6 µM

COc1ccc(-c2nc3n(n2)C(=O)CC(c2ccco2)S3)cc1 (stereo unspecified)
inactive: activity change, negative = inhibition [1] -9.14% | activity change, negative = inhibition [2] 0.813% | activity, negative = inhibition [3] -11.3% | Potency [4] > 20.6 µM

CSc1nnc(N(CCC#N)CCC#N)s1
inactive: activity change, negative = inhibition [1] 2.14% | activity change, negative = inhibition [2] 21.3% | activity, negative = inhibition [3] 2.15% | Potency [4] > 20.6 µM

C=CCOc1nc2c(c(=O)n(C)c(=O)n2C)n1Cc1ccc(Cl)cc1Cl
inactive: activity change, negative = inhibition [1] 4.26% | activity change, negative = inhibition [2] -9.88% | activity, negative = inhibition [3] -16.6% | Potency [4] > 20.6 µM

COc1cccc(NC(=O)c2cc(C(=O)Nc3cccc(OC)c3)n(C)n2)c1
inactive: activity change, negative = inhibition [1] -12.7% | activity change, negative = inhibition [2] -14.3% | activity, negative = inhibition [3] -3.92% | Potency [4] > 20.6 µM

COc1ccc(C2=Nn3c(nnc3-c3ccccn3)SC2)cc1
inactive: activity change, negative = inhibition [1] -4.44% | activity change, negative = inhibition [2] 2.81% | activity, negative = inhibition [3] 6.62% | Potency [4] > 20.6 µM

COc1ccc2c(=O)c(-c3nc(C)cs3)coc2c1
inactive: activity change, negative = inhibition [1] 13.2% | activity change, negative = inhibition [2] 15.3% | activity, negative = inhibition [3] 12.4% | Potency [4] > 20.6 µM

Cn1c(=O)c2c(nc(NCC(O)CO)n2CCc2ccccc2)n(C)c1=O (stereo unspecified)
inactive: activity change, negative = inhibition [1] 8.87% | activity change, negative = inhibition [2] -3.8% | activity, negative = inhibition [3] 1.91% | Potency [4] > 20.6 µM

O=C1OC2CCC1(c1ccccc1)C2 (stereo unspecified)
inactive: activity change, negative = inhibition [1] -4.71% | activity change, negative = inhibition [2] 10% | activity, negative = inhibition [3] -3.95% | Potency [4] > 20.6 µM

COC(=O)C1=C(C)OC(N)=C(C#N)C1c1ccc(OC)c(OC)c1OC (stereo unspecified)
inactive: activity change, negative = inhibition [1] 11.2% | activity change, negative = inhibition [2] -15.6% | activity, negative = inhibition [3] 8.15% | Potency [4] > 20.6 µM

CCCNC(=O)N(C)c1nncnc1C(=O)NC
inactive: activity change, negative = inhibition [1] -9.23% | activity change, negative = inhibition [2] 2.36% | activity, negative = inhibition [3] -3.2% | Potency [4] > 20.6 µM
